Experimental data reported in PubChem BioAssay (EPA / NIEHS).
Several values for one entry are separate records, joined by “and”; a condition that tells them apart may be missing. Identical values can stand only once. Records with an inconclusive call do not appear. More than one record can exist for a structure, and the calls need not agree. Activity calls are given as the source filed them. Rule for the calls, unless noted: active = hit-call score of the fitted dose curve at least 0.9, where 1 is the maximum; inactive = score below 0.9.

Tests used:
[1] = read-out: succinate dehydrogenase complex iron sulfur subunit B (SDHB), SDHB (gene 6390); assay: LTEA_HepaRG_SDHB: Life Technologies and Expression Analysis (LTEA) Assay for succinate dehydrogenase complex iron sulfur subunit B (SDHB) using HepaRG (AID 2283528); conditions: mRNA level, 48 h; actives raise or lower the signal
How it was run: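 SDHB transcript level read by TaqMan qRT-PCR, housekeeping-normalised (ACTB, GAPDH, POLR2A), after 48 h chemical treatment of plated HepaRG cells; eight concentrations top 100 uM, half-log steps, 0.5% DMSO, duplicates; fitted both directions against DMSO.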

[2] = read-out: Signal transducer and activator of transcription 3 (Homo sapiens) (UniProt P40763); assay: LTEA_HepaRG_STAT3: Life Technologies and Expression Analysis (LTEA) Assay for Signal transducer and activator of transcription (STAT3) using HepaRG (AID 2283529); conditions: mRNA level, 48 h; actives raise or lower the signal
How it was run: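 STAT3 transcript quantified by qRT-PCR against three housekeeping genes (ACTB, GAPDH, POLR2A), fitted both directions relative to DMSO. HepaRG cultures exposed 48 h to eight half-log concentrations, top 100 uM, 0.5% DMSO, serum-free induction medium.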

[3] = read-out: solute carrier (SLCO1B1), SLCO1B1 (gene 10599); assay: LTEA_HepaRG_SLCO1B1: Life Technologies and Expression Analysis (LTEA) Assay for solute carrier (SLCO1B1) using HepaRG (AID 2283530); conditions: mRNA level, 48 h; actives raise or lower the signal
How it was run: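 HepaRG, serum-free induction medium, 48 h dosing, 8-pt half-log from 100 uM, 0.5% DMSO vehicle, duplicates. Readout: SLCO1B1 mRNA, qRT-PCR, ACTB/GAPDH/POLR2A normalization; up or down fit vs DMSO.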

[4] = read-out: sulfotransferase 2A1 (SULT2A1), SULT2A1 (gene 6822); assay: LTEA_HepaRG_SULT2A1: Life Technologies and Expression Analysis (LTEA) Assay for sulfotransferase 2A1 (SULT2A1) using HepaRG (AID 2283531); conditions: mRNA level, 48 h; actives raise or lower the signal
How it was run: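 Transcript levels of SULT2A1, quantified by qRT-PCR and normalized to three housekeeping genes, serve as the readout. Human HepaRG cultures receive test chemicals for 48 h at up to 100 uM in half-log steps, with 0.5% DMSO vehicle.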

[5] = read-out: Transforming Growth Factor (TGFA), TGFA (gene 7039); assay: LTEA_HepaRG_TGFA: Life Technologies and Expression Analysis (LTEA) Assay for Transforming Growth Factor (TGFA) using HepaRG (AID 2283532); conditions: mRNA level, 48 h; actives raise or lower the signal
How it was run: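 TGFA transcript quantified by qRT-PCR (Fluidigm arrays) against three housekeeping genes, after 48 hours chemical treatment of HepaRG cells. Top concentration 100 uM with half-log dilutions, 8 points, duplicates, 0.5% DMSO.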

[6] = read-out: Transforming Growth Factor (TGFB1), TGFB1 (gene 7040); assay: LTEA_HepaRG_TGFB1: Life Technologies and Expression Analysis (LTEA) Assay for Transforming Growth Factor (TGFB1) Transporter using HepaRG (AID 2283533); conditions: mRNA level, 48 h; actives raise or lower the signal
How it was run: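 HepaRG, 48 h post-plating, switched to serum-free induction medium; chemicals 100 uM top, half-log, 8 pts, 0.5% DMSO, dup; 48 h exposure; RNA → Fluidigm TaqMan qRT-PCR; norm ACTB/GAPDH/POLR2A; bidirectional fit vs DMSO.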

TIMP1, TIMP1 (gene 7076) = assay: LTEA_HepaRG_TIMP1: Life Technologies and Expression Analysis (LTEA) Assay for TIMP1 using HepaRG (AID 2283534); conditions: mRNA level, 48 h; actives raise or lower the signal;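 note: TaqMan qRT-PCR signal normalized to ACTB GAPDH and POLR2A housekeeping genes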
How it was run: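 Readout is TIMP1 mRNA level measured by qRT-PCR and normalized to three housekeeping genes. Human HepaRG cells were treated for 48 h in duplicate at eight concentrations up to 100 uM (0.5% DMSO); gain or loss fitted against DMSO.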

[7] = read-out: Tumor necrosis factor receptor 1 (TNFRSF1A), TNFRSF1A (gene 7132); assay: LTEA_HepaRG_TNFRSF1A: Life Technologies and Expression Analysis (LTEA) Assay for Tumor necrosis factor receptor 1 (TNFRSF1A) using HepaRG (AID 2283535); conditions: mRNA level, 48 h; actives raise or lower the signal
How it was run: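 Read-out is TNFRSF1A transcript level by TaqMan qRT-PCR, normalized to three housekeeping genes, scored as gain or loss of signal versus 0.5% DMSO. Human HepaRG cells received test chemicals for 48 h at up to 100 uM (half-log series).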

[8] = read-out: Thyroid Hormone Responsive (THRSP), THRSP (gene 7069); assay: LTEA_HepaRG_THRSP: Life Technologies and Expression Analysis (LTEA) Assay for Thyroid Hormone Responsive (THRSP) using HepaRG (AID 2283536); conditions: mRNA level, 48 h; actives raise or lower the signal
How it was run: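 THRSP transcript quantified by Fluidigm qRT-PCR against three housekeeping genes after 48 h chemical exposure of HepaRG cells in serum-free induction medium; eight-point half-log series, top 100 uM, 0.5% DMSO vehicle, duplicate wells.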

[9] = read-out: Cellular tumor antigen p53 (Homo sapiens) (UniProt P04637); assay: LTEA_HepaRG_TP53: Life Technologies and Expression Analysis (LTEA) Assay for Tumor Protein P53 (TP53) using HepaRG (AID 2283537); conditions: mRNA level, 48 h; actives raise or lower the signal
How it was run: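 TP53 transcript measured by qRT-PCR, normalized to three housekeeping genes, after 48 h treatment of human HepaRG cultures with chemicals from 100 uM downward in half-log steps (0.5% DMSO vehicle, serum-free induction medium). Up- or down-regulation fitted against DMSO.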

[10] = read-out: X-box binding protein 1 (XBP1), XBP1 (gene 7494); assay: LTEA_HepaRG_XBP1: Life Technologies and Expression Analysis (LTEA) Assay for X-box binding protein 1 (XBP1) using HepaRG (AID 2283540); conditions: mRNA level, 48 h; actives raise or lower the signal
How it was run: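 Transcript levels of XBP1, measured by qRT-PCR and normalised to three housekeeping genes, were fitted bidirectionally relative to 0.5% DMSO controls. Human HepaRG cells received eight-point half-log dilutions from 100 uM for 48 h.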

[11] = LTEA_HepaRG_LDH_cytotoxicity: Cytotoxicity Assessment in the Life Technologies and Expression Analysis (LTEA) Assay (AID 2283563; active = hit-call score of the fitted dose curve at least 0.9, where 1 is the maximum)
How it was run: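 Cells were thawed and plated for 48 h. Medium was then replaced with serum-free induction medium. Chemicals (8 half-log points, maximum 100 uM, 0.5% DMSO) were added in duplicate for 48 h, after which spent medium was assayed for LDH.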

[12] = ATG_XTT_Cytotoxicity: Cytotoxicity Assessment in the Attagene TRANS-FACTORIAL HepG2 Assay (AID 2283584; active = hit-call score of the fitted dose curve at least 0.9, where 1 is the maximum)
How it was run: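 Cells: human HepG2, transiently transfected with MRTU reporter constructs. Exposure 24 h. Readout: XTT, cell number. Baseline/neg ctrl DMSO; loss-of-signal scored.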

[13] = TOX21_p53_BLA_p2_viability: Viability Assessment in the Tox21 HCT-116 p53 Agonism Beta-lactamase Assay, Phase 2 (AID 2283591; active = hit-call score of the fitted dose curve at least 0.9, where 1 is the maximum;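 note: compound exposure lasted 16 h at 37 °C; actives lower the ATP signal meaning cytotoxicity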)
How it was run: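 Cytotoxicity readout: CellTiter-Glo ATP luminescence, 30 min at room temperature, after the beta-lactamase read. Cells were HCT116 exposed 16 h at 37C to compounds pin-transferred at 217-fold dilution from DMSO stocks.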

[14] = target: Cellular tumor antigen p53 (Homo sapiens) (UniProt P04637); assay: TOX21_p53_BLA_p2_ratio: Tox21 HCT-116 p53 Agonism Beta-lactamase Assay, Ratio, Phase 2 (AID 2283592; active = hit-call score of the fitted dose curve at least 0.9, where 1 is the maximum)
Sequence of Cellular tumor antigen p53 (Homo sapiens) (P04637 whole entry, looked up): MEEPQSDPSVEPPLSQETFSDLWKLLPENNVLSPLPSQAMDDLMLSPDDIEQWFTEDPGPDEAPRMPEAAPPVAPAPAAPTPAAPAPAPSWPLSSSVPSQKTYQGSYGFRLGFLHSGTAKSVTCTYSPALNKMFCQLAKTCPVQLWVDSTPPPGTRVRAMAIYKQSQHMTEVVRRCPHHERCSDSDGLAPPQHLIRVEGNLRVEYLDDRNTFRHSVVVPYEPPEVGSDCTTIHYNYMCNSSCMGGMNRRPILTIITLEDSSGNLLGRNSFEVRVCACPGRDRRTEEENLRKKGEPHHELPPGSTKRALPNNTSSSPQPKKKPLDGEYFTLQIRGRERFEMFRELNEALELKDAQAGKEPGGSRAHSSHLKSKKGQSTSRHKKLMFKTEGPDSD
How it was run: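 Plated HCT116 p53-bla cells (4000/well) received compound after 5 h, then 16 h at 37C/5% CO2. CCF4-AM added, 2 h RT. Ratio of 460 to 530 nm emission taken as the p53 reporter signal.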

[15] = TOX21_p53_BLA_p3_viability: Viability Assessment in the Tox21 HCT-116 p53 Agonism Beta-lactamase Assay, Phase 3 (AID 2283593; active = hit-call score of the fitted dose curve at least 0.9, where 1 is the maximum;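 note: cells exposed to compound for 16 h before reading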)
How it was run: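 Cellular ATP was quantified by CellTiter-Glo luminescence, read after 30 min at room temperature. Beforehand, HCT116 cells (4000/well) received compound 5 h post-seeding, 217-fold diluted from DMSO, then incubated 16 h at 37C.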

[16] = target: Cellular tumor antigen p53 (Homo sapiens) (UniProt P04637); assay: TOX21_p53_BLA_p3_ratio: Tox21 HCT-116 p53 Agonism Beta-lactamase Assay, Ratio, Phase 3 (AID 2283596; active = hit-call score of the fitted dose curve at least 0.9, where 1 is the maximum)
How it was run: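 Cells were seeded at 4000/well, rested 5 h at 37C, then dosed with DMSO compound solutions (217-fold dilution) for 16 h. CCF4-AM substrate was loaded for 2 h at room temperature, and the 460/530 nm emission ratio was fitted for gain of signal versus DMSO.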

[17] = TOX21_p53_BLA_p4_viability: Viability Assessment in the Tox21 HCT-116 p53 Agonism Beta-lactamase Assay, Phase 4 (AID 2283597; active = hit-call score of the fitted dose curve at least 0.9, where 1 is the maximum;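 note: hits lower the luminescence signal meaning cytotoxicity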)
How it was run: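 Readout: ATP luminescence (CellTiter-Glo), measured 30 min after reagent addition at RT. The reagent followed a 2 h CCF4-AM incubation, and the cells had been exposed to compound for 16 h at 37C.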

[18] = read-out: UDP glucuronosyltransferase (UGT1A6), UGT1A6 (gene 54578); assay: LTEA_HepaRG_UGT1A6: Life Technologies and Expression Analysis (LTEA) Assay for UDP glucuronosyltransferase (UGT1A6) using HepaRG (AID 2283539); conditions: mRNA level, 48 h; actives raise or lower the signal
How it was run: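 HepaRG, 48 h post-plating switch to serum-free induction medium; chemical 48 h, 100 uM top, half-log x8, duplicate, 0.5% DMSO. Phenobarbital 1mM induction control. UGT1A6 mRNA by TaqMan qRT-PCR; gain/loss fit vs DMSO.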

[19] = read-out: UDP glucuronosyltransferase (UGT1A1), UGT1A1 (gene 54658); assay: LTEA_HepaRG_UGT1A1: Life Technologies and Expression Analysis (LTEA) Assay for UDP glucuronosyltransferase (UGT1A1) using HepaRG (AID 2283538); conditions: mRNA level, 48 h; actives raise or lower the signal
How it was run: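 UGT1A1 transcript level, measured by qRT-PCR with three housekeeping genes for normalization, after 48 h treatment of human HepaRG cells (0.5% DMSO, duplicates, up to 100 uM, half-log steps, 8 points). Curves fit both directions against DMSO baseline.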

Measured: AC50

Sequence of Signal transducer and activator of transcription 3 (Homo sapiens) (P40763 whole entry, looked up): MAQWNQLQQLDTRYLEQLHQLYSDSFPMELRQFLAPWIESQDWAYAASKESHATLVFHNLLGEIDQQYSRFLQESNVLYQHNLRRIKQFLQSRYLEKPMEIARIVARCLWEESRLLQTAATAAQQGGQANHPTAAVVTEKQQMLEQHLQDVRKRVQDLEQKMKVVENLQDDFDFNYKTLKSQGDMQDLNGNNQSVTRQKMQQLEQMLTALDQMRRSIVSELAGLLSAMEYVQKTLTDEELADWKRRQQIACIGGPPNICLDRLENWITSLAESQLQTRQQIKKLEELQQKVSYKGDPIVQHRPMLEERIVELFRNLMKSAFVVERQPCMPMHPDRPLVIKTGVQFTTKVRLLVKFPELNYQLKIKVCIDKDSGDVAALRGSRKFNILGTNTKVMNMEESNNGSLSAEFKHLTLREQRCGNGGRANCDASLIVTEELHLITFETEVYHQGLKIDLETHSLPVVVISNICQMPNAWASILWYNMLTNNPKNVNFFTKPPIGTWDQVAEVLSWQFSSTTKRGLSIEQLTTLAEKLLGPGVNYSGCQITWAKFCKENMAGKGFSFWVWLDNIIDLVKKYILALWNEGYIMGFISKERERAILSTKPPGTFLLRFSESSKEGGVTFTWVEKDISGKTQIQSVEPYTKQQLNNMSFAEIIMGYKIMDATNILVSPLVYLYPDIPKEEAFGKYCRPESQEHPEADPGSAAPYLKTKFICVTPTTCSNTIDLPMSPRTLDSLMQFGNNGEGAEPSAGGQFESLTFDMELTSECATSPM

CC1=C(/C=C/C(C)=C/C=C/C(C)=C/CO)C(C)(C)CCC1
active: [4] 52.2 µM | [17] 78.5 µM
not listed: [18] | [19]
inactive: all other assays above

Clc1cc(Cl)c(Cl)cc1Cl
not listed: [10] | [14] | [18] | [19]
inactive: all other assays above

CCCCOC(=O)CCCCCCCCC(=O)OCCCC
not listed: [10] | [12] | [13] | [16] | [18] | [19]
inactive: all other assays above

O=c1c(O)c(-c2ccc(O)c(O)c2)oc2cc(O)cc(O)c12
inactive: [1] | [2] | [4] | [5] | [6] | TIMP1, TIMP1 (gene 7076) | [7] | [8] | [9] | [10] | [11] | [13] | [15] | [17]
active: [3] 86.8 µM | [14] 20.2 µM [middle of 4 runs] | [17] 34.7 µM

Cc1ccccc1Cl
not listed: [10] | [17] | [18] | [19]
inactive: all other assays above

Oc1ccc2c(c1)OC[C@@H](N1CCC(O)(c3ccc(F)cc3)CC1)[C@H]2O
not listed: [10] | [12] | [13] | [15] | [19]
inactive: all other assays above

NS(=O)(=O)c1cc2c(cc1Cl)NCNS2(=O)=O
not listed: [10] | [12] | [18] | [19]
inactive: all other assays above

C[Si]1(C)O[Si](C)(C)O[Si](C)(C)O[Si](C)(C)O1
not listed: [10] | [12] | [16] | [17] | [18] | [19]
inactive: all other assays above

c1cc(-c2ccncc2)ccn1
active: [19] 50 µM
not listed: [8] | [18]
inactive: all other assays above

O=C(N[C@@H](Cc1ccccc1)[C@@H](O)C(=O)N1C[C@@H](O)[C@@H](O)C1)c1cc2cc(Cl)ccc2[nH]1
active: [8] 88.6 µM | [9] 50 µM | [17] 71 µM
not listed: [6] | [10] | [12] | [19]
inactive: all other assays above

CCCCCCCCCCCC(=O)OC
not listed: [10] | [17] | [18] | [19]
inactive: all other assays above

Cc1ccc(Cl)cc1
not listed: [8] | [10] | [15] | [18]
inactive: all other assays above

Nc1ccc2c(c1)C(=O)c1ccccc1C2=O
active: [3] 4.66 µM | [8] 6.08 µM | [9] 18.2 µM | [19] 7.74 µM
not listed: [7] | [10]
inactive: all other assays above

COc1cc(/C=C/C(=O)CC(=O)/C=C/c2ccc(O)c(OC)c2)ccc1O
active: [13] 82.2 µM and 34.1 µM | [14] 2.06 µM and 36 µM and 6.79 µM | [15] 57.5 µM and 19.8 µM | [16] 13.6 µM and 35.3 µM and 6.9 µM | [17] 88.4 µM and 23 µM
inactive: [12] | [13] | [15] | [17]
